Drawing on PubChem BioAssay, this text covers composite z-score, z-score and composite Z-score for 5 compounds.

Experiment [1] has as its system Human papillomavirus type 1a protein E7 (residues 44-93). Briefly: small molecules binding HPV E7 44-93 – biochemical, small-molecule microarray, residues 44-93, 635 nm fluorescence, primary screen (AID 1108).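 Also: E7 fragment applied at 1 µg/mL in TBST for 1 h at 4 C; score combines spot fluorescence with its signal to noise ratio.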 The settings on record: fluorescence 635 nm, higher = more signal.
The nature of experiment [2]: hepatitis C replication reporter changes, two-sided – Huh7 cells, luciferase reporter, HCV replication inhibitor project, primary screen (AID 1109).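 Also: huh7 hepatoma cells harbouring a luciferase neomycin HCV replicon reporter; luciferase luminescence as measure of HCV replicon replication; test concentration not given here.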 As to conditions: Huh7 HCV replicon luciferase reporter, 48 h; higher = more signal.
For experiment [3], the target named is Left-right determination factor 2 (Homo sapiens) (UniProt O00292). The experiment is described as follows: small molecules binding LEFTY2 protein – biochemical, small-molecule microarray, 635 nm fluorescence scan, primary screen (AID 1110). As to conditions: higher = more signal.
Chain of Left-right determination factor 2 (Homo sapiens) (O00292 whole entry, looked up): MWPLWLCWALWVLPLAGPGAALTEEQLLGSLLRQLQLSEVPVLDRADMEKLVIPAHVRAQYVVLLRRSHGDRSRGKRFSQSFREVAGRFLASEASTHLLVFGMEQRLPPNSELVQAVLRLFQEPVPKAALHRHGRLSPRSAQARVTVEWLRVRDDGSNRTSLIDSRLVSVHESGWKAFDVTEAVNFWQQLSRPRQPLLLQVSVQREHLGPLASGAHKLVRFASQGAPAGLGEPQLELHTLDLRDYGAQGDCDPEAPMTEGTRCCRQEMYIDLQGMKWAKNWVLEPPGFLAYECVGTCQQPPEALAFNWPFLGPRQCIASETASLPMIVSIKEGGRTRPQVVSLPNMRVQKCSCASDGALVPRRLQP
Experiment [4] deals with Calmodulin-1 (Homo sapiens) (UniProt P0DP23). Briefly: small molecules binding calmodulin-1 with EGTA – biochemical, small-molecule microarray, Cy5-labelled CALM1, profiling panel (AID 1111).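 Also: labelled calmodulin applied in Tris saline Tween buffer holding calcium plus EGTA and DTT.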 As to conditions: Cy5-CALM1 binding fluorescence, higher = more signal.
Experiment [5] shares this target. Briefly: small molecules binding Ca-loaded calmodulin-1 – biochemical, small-molecule microarray, Cy5-labelled CALM1, plus calcium, artefact control for SMM control-protein annotation, profiling panel (AID 1112).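 Also: score merges spot fluorescence with signal to noise from triplicate slides.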 As to conditions: Cy5-CALM1 binding fluorescence, higher = more signal.
Experiment [6] is described as follows: probe aWnt5a binding to arrayed compounds – biochemical, biotinylated probe, 635/667 nm fluorescence, primary screen (AID 1113).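 Also: score merges 667 nm fluorescence intensity with signal-to-noise per printed feature.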 The settings on record: small-molecule microarray, higher = more signal.
Experiment [7] in a line: probe aShh binding to arrayed compounds – biochemical, biotinylated probe, 635/667 nm fluorescence, primary screen (AID 1114).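 Also: probe is biotin-labelled aShh protein from a stem cell growth factor screen; measures binding of labelled protein to compounds printed on the slide; score merges feature fluorescence at 667 nm with signal-to-noise.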 The settings on record: small-molecule microarray, higher = more signal.
Experiment [8] can be described thus: probe aNog binding to arrayed compounds – biochemical, biotinylated probe, 635/667 nm fluorescence, primary screen (AID 1115).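 Also: probe is biotinylated aNog protein used at 0.15 µg/mL for 1 h at 4 C; z-score combines 667 nm fluorescence of each spot with its signal to noise.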 As to conditions: small-molecule microarray, higher = more signal.
The target in experiment [9] is Torsin-1A-interacting protein 1 (Homo sapiens) (UniProt Q5JTV8). The experiment is described as follows: compound microarray binding of lysate hLAP1 – cell lysate, small-molecule microarray, COS7 lysate, 635/667 nm fluorescence, primary screen (AID 1116). The settings on record: 635 nm fluorescence, higher = more signal.
Chain of Torsin-1A-interacting protein 1 (Homo sapiens) (Q5JTV8 whole entry, looked up): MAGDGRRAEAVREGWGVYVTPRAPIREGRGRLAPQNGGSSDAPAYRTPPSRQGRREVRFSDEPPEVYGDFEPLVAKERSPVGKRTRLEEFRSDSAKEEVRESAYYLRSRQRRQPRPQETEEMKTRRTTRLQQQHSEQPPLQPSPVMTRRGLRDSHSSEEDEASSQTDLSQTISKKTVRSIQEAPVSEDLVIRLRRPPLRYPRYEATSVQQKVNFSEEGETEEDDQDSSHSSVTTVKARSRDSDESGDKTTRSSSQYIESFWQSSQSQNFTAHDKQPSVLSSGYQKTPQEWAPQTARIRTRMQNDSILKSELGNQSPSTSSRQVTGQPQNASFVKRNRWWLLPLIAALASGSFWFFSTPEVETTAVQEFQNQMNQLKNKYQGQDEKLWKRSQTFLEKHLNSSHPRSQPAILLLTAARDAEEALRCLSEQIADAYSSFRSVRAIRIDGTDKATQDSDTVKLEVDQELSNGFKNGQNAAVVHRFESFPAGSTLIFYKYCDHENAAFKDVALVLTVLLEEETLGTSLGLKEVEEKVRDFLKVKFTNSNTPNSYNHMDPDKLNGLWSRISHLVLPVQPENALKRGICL
Experiment [10] addresses Alpha-bungarotoxin (Bungarus multicinctus) (UniProt P60615). The experiment is described as follows: compounds binding labelled alpha-BTX control protein – biochemical, small-molecule microarray, Alexa647 label, 635/667 nm fluorescence, artefact control for SMM control protein annotation, profiling panel (AID 1117). As to conditions: alpha-BTX-A647 binding fluorescence, higher = more signal.

The target in experiment [11] is Albumin (Bos taurus) (UniProt P02769). The experiment is described as follows: compounds binding labelled BSA control protein – biochemical, small-molecule microarray, Alexa647 label, 635/667 nm fluorescence, artefact control for SMM control protein annotation, profiling panel (AID 1118).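 Also: score merges 667 nm emission intensity and signal-to-noise per printed compound spot.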 As to conditions: BSA-A647 binding, fluorescence 635 nm, higher = more signal.
Chain of Albumin (Bos taurus) (P02769 whole entry, looked up): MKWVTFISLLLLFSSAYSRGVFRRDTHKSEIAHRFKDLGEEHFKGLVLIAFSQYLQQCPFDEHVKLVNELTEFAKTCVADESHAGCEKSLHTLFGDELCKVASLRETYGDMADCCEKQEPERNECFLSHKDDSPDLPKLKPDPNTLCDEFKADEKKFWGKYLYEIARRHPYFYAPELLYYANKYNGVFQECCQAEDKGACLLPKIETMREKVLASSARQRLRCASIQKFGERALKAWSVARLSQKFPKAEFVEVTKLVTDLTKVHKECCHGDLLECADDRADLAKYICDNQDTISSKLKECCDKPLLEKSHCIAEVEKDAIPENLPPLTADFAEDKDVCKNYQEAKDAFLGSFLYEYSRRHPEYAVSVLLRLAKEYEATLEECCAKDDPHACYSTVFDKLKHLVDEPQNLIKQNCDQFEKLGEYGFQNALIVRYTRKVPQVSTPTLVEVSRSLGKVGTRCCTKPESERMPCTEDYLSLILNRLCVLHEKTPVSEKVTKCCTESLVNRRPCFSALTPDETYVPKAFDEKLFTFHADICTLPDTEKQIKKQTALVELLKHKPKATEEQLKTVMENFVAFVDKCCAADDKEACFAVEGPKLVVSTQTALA

Experiment [12] in a line: probe aXIP binding to arrayed compounds – biochemical, NeuroSMM set, 635/667 nm fluorescence, primary screen (AID 1119).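 Also: probe is the protein aXip251-270 applied at 1 µg/mL to compound-printed slides; binding of probe to printed compounds measured as 667 nm fluorescence plus signal to noise.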 As to conditions: small-molecule microarray, higher = more signal, called active from +8 up or from −8 down.
A short description of experiment [13]: probe aNOTCH3 binding on compound microarray – biochemical, small-molecule microarray, 635/667 nm fluorescence, primary screen (AID 1120).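 Also: probe is a biotin-tagged antibody raised against NOTCH3 rather than NOTCH3 protein; score merges spot fluorescence near 667 nm with spot signal to noise.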 As to conditions: higher = more signal.
Experiment [14] is described as follows: probe aNOTCH2 binding on compound microarray – biochemical, small-molecule microarray, 635/667 nm fluorescence, primary screen (AID 1121).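 Also: score merges feature fluorescence read at 667 nm with its signal to noise.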 The settings on record: higher = more signal.
Experiment [15] addresses Carbonic anhydrase 2 (Homo sapiens) (UniProt P00918). The experiment is described as follows: compounds binding carbonic anhydrase 2 – biochemical, small-molecule microarray, Alexa647-labelled CAII, profiling panel (AID 1122). As to conditions: CAII-A647 binding fluorescence, higher = more signal.
Experiment [16] can be described thus: COS7 lysate on small-molecule microarray, probe aHis, 635 nm (AID 1123).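 Also: z-score combines 667nm fluorescence intensity with signal-to-noise per printed compound spot.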 The settings on record: COS7 cell lysate, fluorescence, higher = more signal.
A short description of experiment [17]: probe aLAP1 signal on lysate-treated microarray – cell lysate, small-molecule microarray, COS7 lysate, primary screen (AID 1124).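 Also: lysate comes from COS7 cells expressing LAP1 and is applied at 0.3 µg/mL; score merges spot fluorescence near 667 nm with signal-to-noise over triplicate slides.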 The settings on record: probe aLAP1, fluorescence, higher = more signal.
For experiment [18], the system named is Sam68 (KHDRBS1). Briefly: compounds binding KHDRBS1 protein – biochemical, small-molecule microarray, 635 nm fluorescence, primary screen (AID 1125).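 Also: score merges 667 nm channel intensity with signal to noise over triplicate slides.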 The settings on record: higher = more signal.
For experiment [19], the system named is Chordin-like protein 2 (CHRDL2). Briefly: compounds binding chordin-like 2 – biochemical, small-molecule microarray, 635 nm fluorescence, primary screen (AID 1126).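 Also: printed compound slides probed with Chrdl2 protein at 4 µg/mL for 1 h at 4 C; score merges 667 nm emission intensity with signal to noise over three replicate slides.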 As to conditions: fluorescence 635 nm, higher = more signal.
Experiment [20] has as its target Concanavalin-A (Canavalia ensiformis) (UniProt P02866). Briefly: compounds binding concanavalin A lectin – biochemical, small-molecule microarray, Alexa647 label, 635 nm, artefact control for SMM control protein annotation, primary screen (AID 1127).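 Also: z combines 667 nm emission intensity with signal-to-noise across three replicate slides.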 As to conditions: ConA-A647 binding fluorescence, higher = more signal.

SMILES strings stand for the structures. Activity calls are given as the source filed them.

Chain of Alpha-bungarotoxin (Bungarus multicinctus) (P60615 whole entry, looked up): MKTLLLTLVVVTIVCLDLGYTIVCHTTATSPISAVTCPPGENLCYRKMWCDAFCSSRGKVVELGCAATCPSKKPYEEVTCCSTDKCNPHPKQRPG
Chain of Concanavalin-A (Canavalia ensiformis) (P02866 whole entry, looked up): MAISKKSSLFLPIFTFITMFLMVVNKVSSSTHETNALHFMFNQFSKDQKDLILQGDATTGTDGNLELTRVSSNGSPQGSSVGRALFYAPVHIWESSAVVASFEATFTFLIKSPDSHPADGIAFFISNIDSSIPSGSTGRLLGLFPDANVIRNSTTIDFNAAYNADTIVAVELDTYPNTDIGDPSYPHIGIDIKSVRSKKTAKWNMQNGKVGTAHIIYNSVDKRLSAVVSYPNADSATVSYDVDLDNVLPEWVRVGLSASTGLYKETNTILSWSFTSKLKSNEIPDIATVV

For the compound `CCOc1cc(C(O)C2C=CC3C(=O)N(c4ccccc4)C(=O)C3N2Nc2ccccc2)ccc1O` (stereo not given), the composite z-score is 1.31 in experiment [1]; 0.181 in experiment [3]; 0.0041 in experiment [4]; -0.748 in experiment [5]; -0.0312 in [6]; 0.191 in experiment [7]. Also, the composite z-score in experiment [8] is 0.387; in experiment [9] it was 0.604; in experiment [10], 0.147; in experiment [11] it was 0.0944; in [13], -0.0647; in experiment [14], -0.164. Moreover, the composite z-score was 0.617 in [15]; 1.31 in experiment [16]; 0.791 in experiment [17]; 0.381 in experiment [18]; -0.988 in [19]; 0.403 in experiment [20]. The compound also had a z-score in experiment [2] of -0.0374. Besides, in experiment [12], the composite Z-score is -0.224 (inactive).
In the case of `C=CCOC(=O)[C@H]1[C@@H]2C(=O)O[C@@H](c3ccccc3)[C@@H](c3ccccc3)N2[C@@H](c2ccc(OCCOC(=O)[C@H]3C[C@H]4C(=O)N5CCC[C@H]5C(=O)N4[C@H]3c3ccc(O)cc3)cc2)[C@]12C(=O)Nc1ccccc12`, the composite z-score is 1.45 in experiment [1]; 1.42 in [3]; 0.959 in experiment [4]; -0.0987 in experiment [5]; 0.0354 in experiment [6]; 0.147 in experiment [7]. The composite z-score is -0.21 in experiment [8]; 1.5 in experiment [9]; 0.588 in [10]; -1.36 in [11]; 0.141 in [13]; -0.0928 in experiment [14]. Further, the composite z-score came to 0.576 in experiment [15]; 2.25 in [16]; 0.793 in experiment [17]; 1.32 in [18]; 1.25 in experiment [19]; 1.11 in experiment [20]. The compound also gave a z-score in experiment [2] of -1.93. The composite Z-score in experiment [12] is 0.171 (inactive).
Regarding `O=C1C2C=CC(C(O)C3CCCCC3)N(Nc3ccc([N+](=O)[O-])cc3)C2C(=O)N1c1ccccc1` (stereo not given), the composite z-score in experiment [1] is 1.37; in experiment [3] it was -1.4; in experiment [4] it was 1.16; in experiment [5], 0.164; in experiment [6], -0.0944; in [7], -0.0035. For the same compound, the composite z-score is 0.283 in experiment [8]; 0.721 in experiment [9]; 1.96 in [10]; 0.674 in experiment [11]; -0.366 in experiment [13]; -0.197 in experiment [14]. For the same compound, the composite z-score in experiment [15] is 0.57; in experiment [16], 2.53; in [17] it was 0.499; in experiment [18], 1.29; in [19], -1.2; in experiment [20] it was 0.909. Moreover, the z-score in experiment [2] is -0.057. Moreover, the composite Z-score in experiment [12] is -0.0746 (inactive).
On to `O=C(NCc1ccccc1)[C@@]1(Cc2ccccc2)N=C(c2ccc(OCCCO)cc2)O[C@H]1c1ccccc1`, for which the composite z-score in experiment [1] is 1.11; in [3], -0.699; in [4], 2.36; in experiment [5] it was 1.09; in [6] it was 0.055; in experiment [7], -0.181. For the same compound, the composite z-score turned out to be 1.36 in [8]; 2.02 in experiment [9]; 1.1 in experiment [10]; 0.974 in [11]; 0.261 in experiment [13]; 0.349 in [14]. In addition, the composite z-score in [15] was 0.617; in experiment [16], 2.41; in experiment [17] it was 1.4; in [18], 1.31; in experiment [19] it was -1.46; in experiment [20], 1.15. This compound also gave a z-score in experiment [2] of -2.57. In addition, in experiment [12], the composite Z-score was 0.1 (inactive).
For the compound `CCC(CC)C(O)C1C=CC2C(=O)N(C)C(=O)C2N1Nc1ccccc1` (stereo not given), the composite z-score was 0.948 in experiment [1]; -0.054 in [3]; 1.44 in [4]; 0.463 in experiment [5]; -0.0863 in [6]; 0.128 in [7]. Further, the composite z-score was 1.09 in experiment [8]; 1.64 in [9]; 1.04 in experiment [10]; 0.333 in [11]; 0.149 in experiment [13]; -0.05 in experiment [14]. In addition, the composite z-score is 0.652 in [15]; 2.5 in experiment [16]; 0.515 in [17]; 1.07 in experiment [18]; -0.237 in [19]; 1.2 in [20]. The compound also yielded a z-score in [2] of 0.347. For the same compound, in experiment [12], the composite Z-score was -0.574 (inactive).
